# Experimental data as given in PubChem BioAssay (NCI).
# The panel holds about 83,000 compounds, 20% with a hit somewhere; the sample as a whole holds those more often.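 In brief: 96-well plates, 48 h treatment, single concentration, percent growth endpoint.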 Values without a mark were called inactive. Activity calls are given as the source filed them. Rule for the calls: active = growth percent below 10; inactive = the rest.
# Tested on: MDA-MB-468 breast
# Assay: NCI-60 one-dose screen, 48 h (100 = growth as untreated, 0 = no growth, -100 = all killed)
# Details: 10 µM unless noted
row,Compound,growth
1,O=C1NC(=C(Cl)Cl)/C(=N/S(=O)(=O)N2CCCCC2)N1,-38% (active)
2,O=C(NCCN1CCCC1)c1ccc(-c2nc3ccc4[nH]ncc4c3c3c2CCCC3)cc1,-43.9% (active)
3,Cc1ccc(C2SCC(=O)N2Cc2ccccc2)cc1 (stereo unspecified),87.3%
4,CCOc1c(Br)cc(C2C(C(=O)OC)=CN(C)C=C2C(=O)OC)cc1OC,0.386% (active)
5,Cn1c2ccccc2c2c3c(c4c5ccccc5[nH]c4c21)C(=O)N(N)C3=O,-37.5% (active)
6,NC(=S)N1N=C(c2ccccc2)CC1c1cn(-c2ccccc2)nc1-c1ccc(OCc2ccccc2)cc1 (stereo unspecified),102%
7,O=c1c2cc(C(F)(F)F)ccc2sc2c(NCCCNCCO)nc3ccccc3c12,-74.3% (active)
8,COc1ccc(/C=C/C(=O)c2ccc(Oc3ncnc4ccccc34)cc2)cc1OC,28.4%
9,C=C(C)[C@@H]1CC[C@]2(COC)CC[C@]3(C)[C@H](CC[C@@H]4[C@@]5(C)CCCNC(C)(C)[C@@H]5CC[C@]43C)[C@@H]12,-50.5% (active)
10,O=C1NC(=O)c2c1c1c3ccccc3[nH]c1c1oc3cc(Br)ccc3c21,62.6%
11,COc1ccc(S(=O)(=O)N2CCN(c3cc4c(cc3F)c(=O)c(C(=O)O)cn4C3CC3)CC2)c(OC)c1,86.4%
12,N#C/C(=C\c1c(-c2ccccc2)[nH]c2ccccc12)S(=O)(=O)c1ccccc1,20.5%
13,NS(=O)(=O)c1ccc(-n2ncc3c(=O)[nH]c(CN4CCN(c5cc6c(cc5F)c(=O)c(C(=O)O)cn6C5CC5)CC4)nc32)cc1,95.4%
14,NS(=O)(=O)c1ccc(CCN2C(=O)C3C(C2=O)C2(Cl)C(Cl)=C(Cl)C3(Cl)C2(Cl)Cl)cc1 (stereo unspecified),109%
15,N#CC1=C(N)Oc2c(sc3c(Br)cccc23)C1c1ccc([N+](=O)[O-])cc1 (stereo unspecified),42.2%
16,C[C@]12CC[C@@H]3c4ccc(O)cc4CC[C@H]3[C@@H]1CC[C@@H]2NS(=O)(=O)c1ccc(C(F)(F)F)cc1,53%
17,CC(C)c1cc(N=O)cc(C(C)C)c1O,81.8%
18,N#Cc1c(NC(=O)c2ccc(F)c(Cl)c2)sc2c1CCC(=O)C2,-20% (active)

row,Compound,growth
1,NC(=S)NN=C1CCCC1,14.1%
2,CCCC(O)Cn1ncc(C(=O)OCC)c1NC(=O)NCc1ccccc1F (stereo unspecified),75.9%
3,Cc1cn(-c2cc(NC(=O)c3ccc(C)c(Nc4nccc(-c5cccnc5)n4)c3)cc(C(F)(F)F)c2)cn1,37.2%
4,N#Cc1c(-c2cccc(F)c2)cc(-c2ccc(Br)s2)[nH]c1=O,82.1%
5,C=C1C(=O)O[C@H]2[C@H]1CC/C(COC(=O)N[C@@H](Cc1c[nH]c3ccccc13)C(=O)OC)=C\CC[C@@]1(C)O[C@@H]21,-16.4% (active)
6,CC1=C(C(=O)Nc2nc(-c3ccc(Cl)cc3)cs2)[C@H](c2ccc(O)cc2)NC(=O)N1,95%
7,CC(=O)c1cc2c(N)c(C(=O)Nc3cccc4ccncc34)sc2nc1C,71.6%
8,CCOC(=O)C(=O)C=P(c1ccccc1)(c1ccccc1)c1ccccc1,114%
9,C#CC[C@@H]1C[C@]2(C)[C@H]3CC=C4[C@H]5[C@@H](C)[C@H](C)CC[C@]5(C(=O)NCCCCN)CC[C@@]4(C)[C@]3(C)CC[C@H]2C(C)(C)[C@H]1OC(C)=O,81%
10,CCCCCCCCCCCC1=NC(C)(C)CN1C(C)(C)CO,-16% (active)
11,CCOC(=O)c1nnn(C(Cc2ccccc2Cl)C(=O)OCC)c1C (stereo unspecified),110%
12,COc1cc(-c2nn(-c3ccc(NC(=O)Nc4ccc(Cl)c(C(F)(F)F)c4)cc3)cc2-c2ccncc2)ccc1Cl,-13.2% (active)
13,Oc1ccccc1-c1nnc(SCc2ccc(O)c3ncccc23)n1-c1ccccc1,0.833% (active)
14,CC(=O)Oc1ccccc1C(=O)Nc1ccc(C(=O)/C=C/c2cccs2)cc1,109%
15,Cc1ccc(-c2cc(-c3ccc(C)cc3)nc(NCCNc3ccnc4cc(Cl)ccc34)n2)cc1,-93.2% (active)
16,O=C(O)c1ccccc1Oc1cc(-c2ccco2)nc(OCCBr)n1,119%
17,Clc1ccc(Cc2nc3ccccc3s2)cc1,104%
18,CC(/C=N/NC(=O)c1cc(-c2ccco2)[nH]n1)=C\c1ccccc1,117%
